This passage reports outcome and AC50 results from PubChem BioAssay (EPA / NIEHS).

Inconclusive results are not listed. Activity calls are given as the source filed them. The calls were made as follows, unless noted: active = hit-call score of the fitted dose curve at least 0.9, where 1 is the maximum; inactive = score below 0.9.

Broadly, the AC50 is the concentration at which the activity in the assay is half-maximal.

In assay [1] the target is Myc proto-oncogene protein (Homo sapiens) (UniProt P01106). As to the kind of experiment: ATG_Myc_CIS: Attagene CIS-FACTORIAL HepG2 Assay for human Myelocytomatosis (Myc) Proto-Oncogene Transcription Factor (AID 2282990). To be noted: HepG2, Attagene cis-reporter transcription factor activity; actives raise or lower the signal. The procedure, abridged: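 Read-out: fluorescent reporter mRNA fragments resolved by capillary electrophoresis after RT-PCR. Human HepG2 liver cells carried transfected cis-element reporter units and were dosed for 24 h. Gain or loss of signal fitted relative to DMSO baseline.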
Sequence of Myc proto-oncogene protein (Homo sapiens) (P01106 whole entry, looked up, the tested form may be a part): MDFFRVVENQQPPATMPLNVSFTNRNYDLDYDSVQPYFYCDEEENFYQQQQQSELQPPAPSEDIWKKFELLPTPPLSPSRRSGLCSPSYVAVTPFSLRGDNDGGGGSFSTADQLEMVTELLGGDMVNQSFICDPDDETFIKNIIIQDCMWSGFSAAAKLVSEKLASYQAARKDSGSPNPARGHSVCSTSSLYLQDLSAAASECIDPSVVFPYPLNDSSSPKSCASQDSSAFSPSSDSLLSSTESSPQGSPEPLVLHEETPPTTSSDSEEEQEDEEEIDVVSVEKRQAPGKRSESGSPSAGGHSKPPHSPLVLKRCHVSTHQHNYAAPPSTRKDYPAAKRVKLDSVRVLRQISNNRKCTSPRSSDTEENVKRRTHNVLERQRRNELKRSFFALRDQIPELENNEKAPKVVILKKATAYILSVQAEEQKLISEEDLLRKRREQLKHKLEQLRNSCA

The nature of assay [2]: ATG_NF_kB_CIS: Attagene CIS-FACTORIAL HepG2 Assay for human Nuclear Factor Kappa B (NF-kB) (AID 2282991). To be noted: HepG2 Attagene cis-factorial NF-kB reporter mRNA; actives raise or lower the signal. The method, boiled down: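 Endogenous transcription factor activity in HepG2 was captured via cis-regulated reporter constructs; after 24 h dosing, reporter mRNA was reverse-transcribed, amplified, fluorescently labelled and sized by capillary electrophoresis, with activity fitted bidirectionally relative to DMSO.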

Assay [3] in a line: ATG_NRF2_ARE_CIS: Attagene CIS-FACTORIAL HepG2 Assay for human Nuclear Factor Erythroid 2 Related Factor 2 (NFR2) response to Antioxidant Response Elements (ARE) (AID 2282992).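 As to AC50: reporter mRNA level measured by RT-PCR and capillary electrophoresis fluorescence.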 To be noted: HepG2 Attagene ARE/NRF2 reporter, transcription factor activity; actives raise or lower the signal. The procedure, abridged: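 Fluorescence intensity of reporter-specific cDNA fragments, separated by capillary electrophoresis, reflects mRNA induction in transfected HepG2 cells at 24 h. Activity is fitted bidirectionally, DMSO serving as baseline.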

Assay [4] can be described thus: ATG_Oct_MLP_CIS: Attagene CIS-FACTORIAL HepG2 Assay for human Octamer-Binding Transcription Factor (Oct) (AID 2282993). As to conditions: HepG2 Attagene cis-factorial Oct reporter, mRNA; actives raise or lower the signal. The method, boiled down: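 Read-out: reporter mRNA via RT-PCR plus capillary electrophoresis of 6-FAM-labelled fragments. Transiently transfected HepG2, 24 h exposure, endogenous TF activity on cis elements. Gain or loss of signal fitted relative to DMSO.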

Assay [5] addresses Cellular tumor antigen p53 (Homo sapiens) (UniProt P04637). Description: ATG_p53_CIS: Attagene CIS-FACTORIAL HepG2 Assay for human p53 Transcription Factor (AID 2282994). As to conditions: HepG2 p53 cis-element reporter, Attagene mRNA; actives raise or lower the signal. The procedure, abridged: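 Transiently transfected HepG2 (multiple cis reporter transcription units); exposure 24 h; reporter RNA via RT-PCR, 6-FAM extension, 2 h HpaI digest at 37 C, CE detection; DMSO baseline.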

Assay [6] is described as follows: BSK_3C_TissueFactor: BioMAP Diversity Plus: 3C Assay for Tissue Factor Biomarker Activity (AID 2282997). As to conditions: BioMAP 3C HUVEC, tissue factor biomarker readout; actives raise or lower the signal. The procedure, abridged:
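Cells used were primary human umbilical vein endothelial cells. They were dosed with chemical, and after 24 h Tissue Factor was quantified by ELISA. Curves were fitted bidirectionally with DMSO as baseline.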

The nature of assay [7]: BSK_3C_uPAR: BioMAP Diversity Plus: 3C Assay for Urokinase-type plasminogen activator receptor (uPAR) Biomarker Activity (AID 2282998). To be noted: BioMAP 3C HUVEC, uPAR biomarker ELISA; actives raise or lower the signal. The procedure, abridged:
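HUVEC primary cells; 24 h post-dose; uPAR by ELISA; gain or loss of signal fitted bidirectionally vs DMSO baseline.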

Assay [8] can be described thus: BSK_3C_VCAM1: BioMAP Diversity Plus: 3C Assay for Vascular cell adhesion molecule 1 (VCAM1) Biomarker Activity (AID 2282999). As to conditions: BioMAP 3C HUVEC, VCAM1 ELISA, cytokine-stimulated; actives raise or lower the signal. The method, boiled down: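 HUVEC primary cells, 24 h compound exposure; VCAM-1 by ELISA; gain/loss of signal fitted bidirectionally vs DMSO baseline.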
Background: In an ELISA, binding on a coated surface is turned into a signal by an enzyme label.

Assay [9] in a line: BSK_4H_Eotaxin3: BioMAP Diversity Plus: 4H Assay for Eotaxin 3 Biomarker Activity (AID 2283000).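 Also: CCL26 protein level quantified by ELISA in parallel with SRB cytotoxicity check.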 To be noted: primary human endothelial cells (HUVEC); actives raise or lower the signal. The method, boiled down:
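Endothelial primary cells (human umbilical vein) exposed to compound for 24 h. ELISA detection of Eotaxin-3.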

Read-out in assay [10]: Intercellular Adhesion Molecule 1 (ICAM1), ICAM1 (gene 3383)
Description: BSK_3C_ICAM1: BioMAP Diversity Plus: 3C Assay for Intercellular Adhesion Molecule 1 (ICAM1) Biomarker Activity (AID 2283003). As to conditions: primary human endothelial cells (HUVEC); actives raise or lower the signal. The procedure, abridged: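 Chemicals are dosed onto primary human umbilical vein endothelium (3C system). After 24 h, ICAM-1 is measured by ELISA, and responses are fitted bidirectionally relative to DMSO.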

For assay [11], the target named is human Retinoic Acid Receptor beta (RARb), RARB (gene 5915) (UniProt P10826). As to the kind of experiment: ATG_RARb_TRANS: Attagene TRANS-FACTORIAL HepG2 Assay for human Retinoic Acid Receptor beta (AID 2283004; active = hit-call score of the fitted dose curve at least 0.9, where 1 is the maximum). The procedure, abridged: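 HepG2, transient MRTU transfection, NR–Gal4 chimera, 24 h treatment; RT-PCR plus CE fluorescence detection of reporter mRNA; gain of signal vs DMSO.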
Sequence of human Retinoic Acid Receptor beta (RARb), RARB (gene 5915) (P10826 whole entry, looked up, the tested form may be a part): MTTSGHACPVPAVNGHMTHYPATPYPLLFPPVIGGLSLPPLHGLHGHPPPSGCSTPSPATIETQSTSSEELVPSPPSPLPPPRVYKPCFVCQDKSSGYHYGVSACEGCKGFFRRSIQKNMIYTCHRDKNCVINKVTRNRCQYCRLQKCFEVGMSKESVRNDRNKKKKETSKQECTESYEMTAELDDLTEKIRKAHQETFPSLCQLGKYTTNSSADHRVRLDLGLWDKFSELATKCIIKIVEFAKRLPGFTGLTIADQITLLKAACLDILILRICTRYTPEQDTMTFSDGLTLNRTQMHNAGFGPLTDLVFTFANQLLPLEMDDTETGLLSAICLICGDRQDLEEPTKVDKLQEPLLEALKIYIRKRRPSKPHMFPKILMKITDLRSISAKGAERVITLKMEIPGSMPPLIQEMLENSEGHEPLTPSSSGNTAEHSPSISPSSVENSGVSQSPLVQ

Assay [12] addresses Retinoic acid receptor alpha (Homo sapiens) (UniProt P10276). As to the kind of experiment: ATG_RARa_TRANS: Attagene TRANS-FACTORIAL HepG2 Assay for human Retinoic Acid Receptor alpha (RARa) (AID 2283005; active = hit-call score of the fitted dose curve at least 0.9, where 1 is the maximum). The procedure, abridged:
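HepG2 transiently transfected with multiplex GAL4-UAS reporter units including a human RARa–GAL4 chimera; 24 h compound exposure. Reporter mRNA quantified by RT-PCR, 6-FAM labeling and capillary electrophoresis; gain of signal versus DMSO.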

Assay [13] is described as follows: BSK_3C_Proliferation: Cell Proliferation Assessment in the BioMAP Diversity Plus: 3C Assay (AID 2283006).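 As to AC50: potency may reflect either rise or fall in cell number versus DMSO.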 As to conditions: primary human endothelial cells (HUVEC). The method, boiled down:
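Cells (human umbilical vein endothelial, sub-confluent) receive test chemical; after 48 h they are fixed in 10% trichloroacetic acid, stained with 0.1% SRB and read at 560 nm. Activity is referenced to DMSO, fitting increases and decreases.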

Assay [14] has as its target Nuclear receptor subfamily 1 group I member 2 (Homo sapiens) (UniProt O75469). As to the kind of experiment: ATG_PXR_TRANS: Attagene TRANS-FACTORIAL HepG2 Assay for human Pregnane X Receptor (PXR) (AID 2283008; active = hit-call score of the fitted dose curve at least 0.9, where 1 is the maximum). The procedure, abridged:
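Transient HepG2 transfectants carrying multiplexed reporter transcription units; PXR activity read through a Gal4 chimera. 24 h exposure. RT-PCR/CE fluorescence; upward curve fit referenced to DMSO.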

For assay [15], the target named is human Retinoic Acid Receptor gamma (RARg), RARG (gene 5916) (UniProt P13631). As to the kind of experiment: ATG_RARg_TRANS: Attagene TRANS-FACTORIAL HepG2 Assay for human Retinoic Acid Receptor gamma (RARg) (AID 2283009; active = hit-call score of the fitted dose curve at least 0.9, where 1 is the maximum;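 as to AC50: AC50 is for reporter induction above DMSO meaning RARg activation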). The procedure, abridged:
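TRANS format measured activity of exogenous NR-GAL4 fusion (RARg) in transfected HepG2 liver cells after 24 h dosing. Induced reporter RNA was detected by RT-PCR/capillary electrophoresis fluorescence, analysed in the positive direction against DMSO.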

For assay [16], the target named is human Peroxisome Proliferator-activated Receptor delta (PPARd), PPARD (gene 5467) (UniProt Q03181). Description: ATG_PPARd_TRANS: Attagene TRANS-FACTORIAL HepG2 Assay for human Peroxisome Proliferator-activated Receptor delta (PPARd) (AID 2283002; active = hit-call score of the fitted dose curve at least 0.9, where 1 is the maximum). The method, boiled down: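 Read-out: reporter mRNA induction, quantified by fluorescent RT-PCR products resolved by capillary electrophoresis. Human HepG2 liver cells carried transiently transfected Gal4-UAS reporter constructs with chimeric NR-Gal4 fusions. Cells were dosed for 24 h; DMSO served as baseline.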
Sequence of human Peroxisome Proliferator-activated Receptor delta (PPARd), PPARD (gene 5467) (Q03181 whole entry, looked up, the tested form may be a part): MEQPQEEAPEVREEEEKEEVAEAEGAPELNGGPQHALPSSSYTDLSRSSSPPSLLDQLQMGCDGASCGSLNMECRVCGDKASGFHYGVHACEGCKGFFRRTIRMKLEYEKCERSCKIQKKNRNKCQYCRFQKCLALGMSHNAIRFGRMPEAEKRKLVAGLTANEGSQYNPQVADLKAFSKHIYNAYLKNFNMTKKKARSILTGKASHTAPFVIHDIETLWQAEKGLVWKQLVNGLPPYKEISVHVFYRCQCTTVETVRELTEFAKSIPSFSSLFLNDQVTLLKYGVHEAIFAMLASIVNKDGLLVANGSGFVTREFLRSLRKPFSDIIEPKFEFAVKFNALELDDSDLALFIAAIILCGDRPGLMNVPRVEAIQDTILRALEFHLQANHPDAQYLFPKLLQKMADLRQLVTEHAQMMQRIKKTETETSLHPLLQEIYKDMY

The target in assay [17] is human RAR-related Orphan Receptor gamma (RORg), RORC (gene 6097) (UniProt P51449). As to the kind of experiment: ATG_RORg_TRANS: Attagene TRANS-FACTORIAL HepG2 Assay for human RAR-related Orphan Receptor gamma (RORg) (AID 2283011; active = hit-call score of the fitted dose curve at least 0.9, where 1 is the maximum). The method, boiled down: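 Activity is scored as increase in GAL4-UAS reporter mRNA over DMSO, detected by fluorescent RT-PCR and capillary electrophoresis in HepG2 cells transiently expressing a RORg-Gal4 chimera, 24 h after dosing.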
Sequence of human RAR-related Orphan Receptor gamma (RORg), RORC (gene 6097) (P51449 whole entry, looked up, the tested form may be a part): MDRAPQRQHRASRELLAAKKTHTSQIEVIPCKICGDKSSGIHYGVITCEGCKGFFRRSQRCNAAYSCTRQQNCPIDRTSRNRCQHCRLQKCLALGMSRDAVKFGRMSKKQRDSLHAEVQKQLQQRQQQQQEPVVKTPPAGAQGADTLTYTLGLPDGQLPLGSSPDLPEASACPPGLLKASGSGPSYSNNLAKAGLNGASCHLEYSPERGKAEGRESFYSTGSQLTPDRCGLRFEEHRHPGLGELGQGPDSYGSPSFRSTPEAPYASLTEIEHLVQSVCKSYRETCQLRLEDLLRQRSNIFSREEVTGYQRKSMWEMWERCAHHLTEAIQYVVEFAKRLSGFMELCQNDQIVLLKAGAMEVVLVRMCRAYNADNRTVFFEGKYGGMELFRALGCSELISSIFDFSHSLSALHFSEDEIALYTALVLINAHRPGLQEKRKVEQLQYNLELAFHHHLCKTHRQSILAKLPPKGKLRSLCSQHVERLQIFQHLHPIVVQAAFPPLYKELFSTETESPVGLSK

Assay [18] addresses Peroxisome proliferator-activated receptor gamma (Homo sapiens) (UniProt P37231). As to the kind of experiment: ATG_PPARg_TRANS: Attagene TRANS-FACTORIAL HepG2 Assay for human Peroxisome Proliferator-activated Receptor-gamma (PPARg) (AID 2283007; active = hit-call score of the fitted dose curve at least 0.9, where 1 is the maximum). The procedure, abridged: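 A TRANS-format multiplexed reporter assay measures activity of an exogenous chimeric NR-Gal4 protein in HepG2 cells. After 24 h of chemical exposure, reporter transcripts are amplified, fluorescently labelled and sized by capillary electrophoresis, with gain of signal scored against DMSO.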

Sequence of Cellular tumor antigen p53 (Homo sapiens) (P04637 whole entry, looked up): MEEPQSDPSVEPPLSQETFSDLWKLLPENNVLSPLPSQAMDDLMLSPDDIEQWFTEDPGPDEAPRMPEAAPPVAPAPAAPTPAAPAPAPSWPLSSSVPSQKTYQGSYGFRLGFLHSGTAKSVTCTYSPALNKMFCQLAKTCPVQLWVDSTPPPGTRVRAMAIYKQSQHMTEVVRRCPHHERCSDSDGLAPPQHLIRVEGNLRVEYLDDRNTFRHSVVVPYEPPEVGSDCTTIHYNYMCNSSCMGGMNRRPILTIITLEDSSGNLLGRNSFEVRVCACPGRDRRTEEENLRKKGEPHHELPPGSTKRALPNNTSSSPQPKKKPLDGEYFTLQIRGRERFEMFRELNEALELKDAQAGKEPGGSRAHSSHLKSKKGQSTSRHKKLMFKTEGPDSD
Sequence of human Retinoic Acid Receptor gamma (RARg), RARG (gene 5916) (P13631 whole entry, looked up, the tested form may be a part): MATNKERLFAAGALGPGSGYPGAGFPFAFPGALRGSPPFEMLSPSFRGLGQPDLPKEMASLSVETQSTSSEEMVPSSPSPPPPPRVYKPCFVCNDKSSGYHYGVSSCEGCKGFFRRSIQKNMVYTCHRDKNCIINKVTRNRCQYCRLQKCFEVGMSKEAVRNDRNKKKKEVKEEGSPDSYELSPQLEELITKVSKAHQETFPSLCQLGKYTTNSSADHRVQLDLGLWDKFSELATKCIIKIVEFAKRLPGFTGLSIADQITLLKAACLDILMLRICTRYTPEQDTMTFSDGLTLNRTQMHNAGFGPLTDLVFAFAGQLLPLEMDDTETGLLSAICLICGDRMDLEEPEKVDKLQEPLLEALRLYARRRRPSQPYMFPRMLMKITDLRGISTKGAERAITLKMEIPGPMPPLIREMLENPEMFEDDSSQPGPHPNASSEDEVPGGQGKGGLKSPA
Sequence of Nuclear receptor subfamily 1 group I member 2 (Homo sapiens) (O75469 whole entry, looked up, the tested form may be a part): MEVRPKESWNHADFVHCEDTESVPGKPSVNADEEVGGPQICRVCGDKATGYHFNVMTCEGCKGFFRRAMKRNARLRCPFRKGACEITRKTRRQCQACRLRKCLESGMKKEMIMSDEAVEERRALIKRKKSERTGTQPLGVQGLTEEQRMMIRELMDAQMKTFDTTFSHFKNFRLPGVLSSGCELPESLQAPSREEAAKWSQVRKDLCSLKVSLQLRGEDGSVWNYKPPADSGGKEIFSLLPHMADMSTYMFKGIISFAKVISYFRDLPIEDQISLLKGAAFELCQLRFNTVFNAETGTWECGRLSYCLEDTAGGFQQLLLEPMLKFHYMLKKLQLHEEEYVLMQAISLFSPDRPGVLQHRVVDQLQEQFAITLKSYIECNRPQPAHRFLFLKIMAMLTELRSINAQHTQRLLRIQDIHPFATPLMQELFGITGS
Sequence of Retinoic acid receptor alpha (Homo sapiens) (P10276 whole entry, looked up, the tested form may be a part): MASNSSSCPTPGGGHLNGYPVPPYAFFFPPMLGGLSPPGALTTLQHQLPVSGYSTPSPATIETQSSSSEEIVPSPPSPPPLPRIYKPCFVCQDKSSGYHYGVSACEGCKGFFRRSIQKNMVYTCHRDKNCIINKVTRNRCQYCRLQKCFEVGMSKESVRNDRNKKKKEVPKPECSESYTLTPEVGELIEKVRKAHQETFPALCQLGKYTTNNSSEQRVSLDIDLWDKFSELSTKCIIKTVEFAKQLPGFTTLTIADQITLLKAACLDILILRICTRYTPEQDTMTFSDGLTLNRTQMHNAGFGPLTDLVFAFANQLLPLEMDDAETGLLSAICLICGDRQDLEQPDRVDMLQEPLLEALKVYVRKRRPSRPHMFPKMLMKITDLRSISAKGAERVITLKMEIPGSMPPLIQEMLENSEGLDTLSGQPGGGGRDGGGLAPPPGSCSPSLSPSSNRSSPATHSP
Sequence of Peroxisome proliferator-activated receptor gamma (Homo sapiens) (P37231 whole entry, looked up, the tested form may be a part): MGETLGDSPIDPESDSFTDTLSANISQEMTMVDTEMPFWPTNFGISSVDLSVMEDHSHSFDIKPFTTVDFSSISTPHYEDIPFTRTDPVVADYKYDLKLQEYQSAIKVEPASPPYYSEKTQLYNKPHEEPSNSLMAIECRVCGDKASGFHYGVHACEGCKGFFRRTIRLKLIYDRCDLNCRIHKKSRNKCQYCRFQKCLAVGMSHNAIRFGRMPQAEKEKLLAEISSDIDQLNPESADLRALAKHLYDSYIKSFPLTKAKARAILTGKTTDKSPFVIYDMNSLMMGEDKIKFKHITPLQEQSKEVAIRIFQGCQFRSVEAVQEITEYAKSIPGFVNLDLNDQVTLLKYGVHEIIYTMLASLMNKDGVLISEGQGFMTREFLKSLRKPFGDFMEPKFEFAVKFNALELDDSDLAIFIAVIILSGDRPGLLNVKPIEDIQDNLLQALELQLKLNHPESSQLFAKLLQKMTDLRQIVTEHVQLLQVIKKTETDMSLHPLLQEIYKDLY

For `C=CCCCCCCCCC(=O)O`, the result in assay [1], in [2], in assay [3], in [4], in [5] and in assay [6] was inactive. Besides, the result in [7], in assay [8], in [9], in assay [10], in assay [11] and in [12] was inactive. Further, the outcome in assay [13], in assay [14] and in assay [15] was inactive.

On to `C1=CCCC=CCCC=CCC1`, for which the call in assay [1], in assay [2], in assay [4], in [5], in assay [6] and in assay [7] was inactive. The outcome in assay [8], in assay [9], in assay [10], in assay [11], in [12] and in assay [13] was inactive. In addition, the AC50 in [3] is 159 µM (active); in assay [14], 56.5 µM (active); in [15], 26.9 µM (active).

For `CNS(=O)(=O)c1cc(C(=O)N2CCC(CCN3C4CCC3CC(n3c(C)nc5ccccc53)C4)(c3cccc(F)c3)CC2)c(Cl)cc1F` (stereo unspecified), the compound was classed as inactive in assay [1], in assay [4], in assay [6], in assay [16], in assay [10] and in [11]. In addition, the call in assay [15] and in [17] was inactive. For the same compound, the AC50 is 5.18 µM (active) in assay [2]; 2.71 µM (active) in assay [3]; 6.99 µM (active) in assay [5]; 16.7 µM (active) in assay [7]; 15.4 µM (active) in assay [13]; 0.779 µM (active) in assay [14].

As for `Nc1ccc(Nc2ccccc2)cc1`, the compound was called inactive in assay [1], in assay [2], in assay [5], in [7], in assay [11] and in assay [18]. For the same compound, the call in assay [14] was inactive. Moreover, the AC50 in [3] was 47.1 µM (active); in assay [4], 32 µM (active); in assay [6], 0.903 µM (active); in assay [8] it was 4.54 µM (active); in [13] it was 3.97 µM (active).
